Compound activity (PubChem BioAssay)
In the library only some 10% were active in any assay of this set; here they are far more common.
SW480 rereplic – DNA re-replication induction in SW480 cells | 340,000 compounds, 1.8% hits | Potency, µM (highest dose often 46.1 µM), for the others: at the top dose re-replication activation, actives largely listed as activators | SW480 DNA re-replication, Hoechst DNA content imaging, 48 h | AID 624297; note: % of control where 0% means no effect; nearly all actives have a fitted effect of over 55% in size
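Image-based read-out: total Hoechst fluorescence of nuclei (405 nm excitation, 500-530 nm emission), with hits raising the fraction of high-intensity nuclei. SW480 colon cells incubated 48 hr with compounds at 37 C.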
ELG1 repair inh – inhibitors of ELG1-dependent DNA repair in HEK293T cells | HEK293T ELG1-luciferase reporter, luminescence, 16 h; DNA damage induced by 5-fluorouridine | Potency, µM (doses to about 46.1 µM), without a hit: at the top dose activity change, negative = inhibition, hits mostly inhibitors | 330,000 compounds, 2.3% hits | AID 504467; note: % is set by controls: 0 for no effect and ±100 for the full control effect; nearly all actives have a fitted effect of over 55% in size
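5-Fluorouridine DNA damage + compound/DMSO, 2,000 cells/well, 16 h, 37 °C/5% CO2. ONE-Glo, 30 min RT, luminescence. Readout = decrease in reporter signal.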
Gal4-VP16 FLuc – inhibits Gal4-VP16 luciferase reporter, ROR gamma counter-screen | Drosophila S2 Gal4-VP16 UAS-luciferase, luminescence, 20 h | Potency, µM (series often up to 53.6 µM), for inactives: top-dose activity, negative = inhibition, usual class: inhibitors | 310,000 compounds, 3.5% hits;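 note: Gal4-VP16 expression switched on by copper sulfate through the metallothionein promoter; % is set by controls: 0 for no effect and ±100 for the full control effect; nearly all actives have a fitted effect of over 50% in size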
MCF10A rereplic – DNA re-replication induction in MCF 10a cells. MCF 10A DNA re-replication, Hoechst nuclear intensity, 48 h. Potency, µM (highest dose often 46.1 µM), without a hit: top-dose activity, positive = re-replication, usual class: activators. 350,000 compounds, 2.9% hits. AID 624296; note: % of control where 0% means no effect; nearly all actives have a fitted effect of over 50% in size
RORg inh – ROR gamma (mouse) transcription inhibition. P51450. Drosophila S2 Gal4-RORgamma UAS-luciferase reporter, 20 h. Potency, µM (top dose mostly 53.6 µM), for the others: at the highest dose activity change, negative = inhibition, hits mostly inhibitors. 310,000 compounds, 5.4% hits. AID 2551; note: % is set by controls: 0 for no effect and ±100 for the full control effect; nearly all actives have a fitted effect of over 60% in size
Target sequence (P51450 whole entry, looked up, the tested form may be a part): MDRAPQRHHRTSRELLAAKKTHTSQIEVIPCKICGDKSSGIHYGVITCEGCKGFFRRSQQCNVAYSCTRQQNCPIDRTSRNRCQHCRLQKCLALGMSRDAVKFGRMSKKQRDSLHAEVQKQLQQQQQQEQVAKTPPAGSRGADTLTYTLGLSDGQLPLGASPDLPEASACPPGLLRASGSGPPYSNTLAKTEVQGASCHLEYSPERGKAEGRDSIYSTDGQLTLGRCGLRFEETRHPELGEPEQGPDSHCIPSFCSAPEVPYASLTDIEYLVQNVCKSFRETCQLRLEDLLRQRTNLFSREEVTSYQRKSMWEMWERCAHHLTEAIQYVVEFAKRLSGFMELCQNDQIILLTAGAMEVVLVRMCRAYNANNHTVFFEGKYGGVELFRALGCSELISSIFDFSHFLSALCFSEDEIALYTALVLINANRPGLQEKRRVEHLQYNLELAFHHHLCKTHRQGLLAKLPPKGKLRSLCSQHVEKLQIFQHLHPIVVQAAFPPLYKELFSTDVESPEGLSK
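Stably transfected Drosophila Schneider cells are the test system, with ROR gamma fused to Gal4 and luciferase under UAS control; luminescence is read after 20 hr of 700 uM copper sulfate induction at ambient temperature.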
ELG1 unstim viab – unstimulated viability counter-screen for ELG1 repair hits. shares compounds with ELG1 repair inh. Potency, µM (top dose mostly 45.9 µM), for inactives: top-dose activity change, negative = loss of viability, most hits filed as cytotoxic. 900 compounds, 8% hits. cell viability counter-screen, unstimulated, luminescence;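 note: compound exposure lasted 16 hours before reading; % is set by controls: 0 for no effect and ±100 for the full control effect; nearly all actives have a fitted effect of over 55% in size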
The depositor's hits bear a star; ? = inconclusive; . = not tested or not shown; [ ] = another dose, or the depositor's remark. Calls come from the whole dose curve; as a rule, active = well fitted curve in the direction sought with a large enough effect; inconclusive = small, poorly fitted or top-dose-only effect, or another doubt; inactive = no such curve, though single readings can be large; an effect the other way counts as inactive or inconclusive. Potency is the fitted concentration of half-maximal effect.

SMILES	SW480 rereplic	ELG1 repair inh	Gal4-VP16 FLuc	MCF10A rereplic	RORg inh	others
COC(=O)C1=C(c2ccc(-c3ccccc3)c(F)c2)C[C@@H]2CC[C@H]1N2C(=O)NC1Cc2ccccc2C1	3.7µM*	-4%	.	-44%	.
CCCCCn1c(=O)c(C(=O)Nc2ccccc2S(N)(=O)=O)c(O)c2ccccc21	3.7µM*	?	-10%	4.1µM*	13%
CCCCCCCCCCCCC/C=C/[C@@H](O)[C@@H](N)COP(=O)([O-])OCC[N+](C)(C)C	.	.	-29%	.	-13%
CN1CCN(CCOC2c3ccccc3CSc3ccc(Cl)cc32)CC1 (configuration not stated)	?	-22%	5%	23µM*	12%
O=C(O)c1cccc2nc3ccccc3nc12	8.2µM*	?	1%	0%	-20%
ClC(Cl)Cl	0%	.	-5%	3%	-1%
CCOC(=O)c1c(N)n(Cc2ccc(OC)cc2)c2nc3ccccc3nc12	.	?	-7%	.	29%
CC(C)c1oc(=O)cc2c1[C@@H](O)[C@H]1OC(=O)[C@@]3(C)CC[C@@H](O)[C@@]2(C)C13 (some centres not stated)	?	-24%	5µM*	12%	20µM*
CCc1ccc(OCC(=O)N2CCN(Cc3ccc4c(c3)OCO4)CC2)cc1	0%	-20%	25%	?	17%
COc1cc2c(cc1O)C[C@H]1c3c(cc(OC)c(O)c3-2)CCN1C	.	.	-13%	.	-35%
Nc1cccc2ccccc12	.	.	2%	.	-23%
Cc1ccc(CN2C3CCCC2CC(NC(=O)c2ccc(C)cc2)C3)cc1 (configuration not stated)	-1%	-5%	5%	?	13%
COc1cc2c(ccc3c4cc(OC)c(OC)cc4c[n+](C)c23)cc1O	-6%	.	.	-17%	.
O=C(c1ccc(N2CCN(CCO)CC2)nc1)N1CCOCC1	-8%	?	-1%	-3%	10%
O=Cc1ccc2c(c1)OCO2	.	.	6%	.	0%
COc1ccc(CCNC(=O)COC(=O)Cc2ccccc2)cc1	-28%	0%	-7%	2%	21%
CCCCCCOc1ccc(C(=O)n2cnc(N)n2)cc1	-4%	16%	16%	23µM*	21%
NC(=O)c1c(Br)n(C2OC(CO)C(O)C2O)c2ncnc(N)c12 (configuration not stated)	?	.	.	2.3µM*	.
CC(=O)Oc1c2c(c(CC=C(C)C)c3c1C(=O)C1=CC4CC5C(C)(C)OC(C/C=C(\C)C(=O)O)(C4=O)[C@]15O3)OC(C)(CCC=C(C)C)C=C2 (some centres not stated)	.	.	?	.	3.5µM*
CCCCCCn1c(=O)c(C(=O)Nc2ncccc2C)c(O)c2ccccc21	?	0%	7.9µM*	?	14µM*
Fc1ccccc1CCNCc1cccc2ccccc12	-2%	10%	20µM*	?	?
COC(=O)C1=C(c2cc3ccccc3o2)C[C@@H]2CC[C@H]1N2C(=O)NCCNC(C)=O	6%	.	.	-7%	.
CC[C@H](CO)NC(=O)[C@H]1C=C2c3cccc4[nH]cc(c34)C[C@@H]2N(C)C1	.	.	-1%[17 µM]	.	-1%[16.9 µM]
Cc1cc(S(=O)(=O)NC(C)C)ccc1OCC(=O)N1CCN(Cc2ccc3c(c2)OCO3)CC1	-2%	-26%	7.9µM*	-1%	-29%
Cc1ccc2c(c1)C1CN(C)CCC1N2C(=O)COc1ccc(N(C)S(=O)(=O)c2cccs2)cc1 (configuration not stated)	?	-21%	-1%	2%	19%
SMILES	SW480 rereplic	ELG1 repair inh	Gal4-VP16 FLuc	MCF10A rereplic	RORg inh	others
C=C(Cl)CCl	.	.	7%	.	6%
CC(=O)N(C1=NCCCS1)c1ccccc1Cl	-14%	7%	-2%[10 µM]	0.58µM*	4%
C=CCn1c(O)c(C(C)=NC(C)c2ccccc2)c(=O)[nH]c1=O (configuration not stated)	-4%	?	-8%	1%	-32%
Cc1cc(O)c2c3c(c(=O)oc2c1)CCC(C)C3 (configuration not stated)	-1%	?	20µM*	?	?
CCNCCNc1ccc([N+](=O)[O-])c2cccnc12	-8%	?	20µM*	1%	2.8µM*
CCC(C(=O)O)C1CCC(C)C(C(C)C(O)C(C)C(=O)C(CC)C2OC3(C=CC(O)[C@@]4(CC[C@](C)(C5CC[C@@](O)(CC)C(C)O5)O4)O3)C(C)CC2C)O1 (some centres not stated)	?	.	2.2µM*	?	1.8µM*
O=C1c2ccccc2C(=O)C1C(=O)C(c1ccccc1)c1ccccc1	?	.	8%	24µM*	19%
Cc1c(C(=O)N2CCC3(CC2)OCCO3)sc2ncnc(N3CCN(c4ccccn4)CC3)c12	3%	3.7µM*	.	-3%	31%[0.365 µM]
C/C(=N\Nc1ccccc1)c1c(O)[nH]c(=O)[nH]c1=O	21µM*	5.2µM*	-13%	?	5%
